FBPA Giardia inh = Giardia lamblia aldolase inhibition; A8B2U2; purified Giardia FBPA; Potency, µM (top dose mostly 59.6 µM), inactives show at the highest dose activity, negative = inhibition, usual class: inhibitors; 290,000 compounds, 0.71% hits; also: potency is read from the fitted curve at half-maximal effect; nearly all actives have a fitted effect of over 55% in size
Target sequence (A8B2U2 whole entry, looked up): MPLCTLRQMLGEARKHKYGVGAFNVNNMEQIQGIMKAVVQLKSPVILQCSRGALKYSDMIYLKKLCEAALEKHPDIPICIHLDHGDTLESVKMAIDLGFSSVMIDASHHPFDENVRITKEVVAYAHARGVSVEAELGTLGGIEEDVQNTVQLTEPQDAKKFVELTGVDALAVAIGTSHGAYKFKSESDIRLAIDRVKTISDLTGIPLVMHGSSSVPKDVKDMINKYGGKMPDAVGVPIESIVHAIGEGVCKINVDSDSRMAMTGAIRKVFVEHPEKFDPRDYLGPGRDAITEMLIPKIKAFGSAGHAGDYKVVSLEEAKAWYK
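Giardia FBPA (40 nM reagent) was preincubated 10 min at RT with compound (up to 57.5 uM final), then substrate plus GAPDH/TPI/NAD/arsenate coupling system with diaphorase/resazurin was added; resorufin fluorescence (525/598 nm) was read after 20 min.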
Vaccinia mCherry = vaccinia inhibition (mCherry reporter) | Vaccinia virus mCherry reporter infection, fluorescence | Potency, µM (top dose mostly 36.5 µM), for the others: top-dose activity change, negative = inhibition, usual class: inhibitors | 310,000 compounds, 0.63% hits; calls by dose curve; tested in A549 cells; also: potency is read from the fitted curve at half-maximal effect; nearly all actives have a fitted effect of over 35% in size
HCMV inh = inhibitors of human cytomegalovirus; HFF cells, HCMV-luciferase reporter, 72 h; active compounds read low; activity change, negative = inhibition, % at 57.5 µM; 410,000 compounds, 4.5% hits; AID 1259415; in the data active = activity change below about -60%; inconclusive = no clear call, values can overlap the other calls; inactive = above about -39%
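Cell-based, HFFs, 1000 cells/well, 16 h 37C; cpds in DMSO + HCMV-luc, MOI 1 PFU/cell; 72 h 37C; OneGlo luminescence after 5 min RT; norm. to buffer vs Salinomycin 10uM.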
FMDV inh = antivirals against foot and mouth disease virus; FMDV antiviral cell-based qHTS; Potency, µM (doses to about 57.9 µM), inactives show top-dose activity change, negative = inhibition, hits mostly inhibitors; 410,000 compounds, 1.2% hits; AID 1159524; calls by dose curve; tested in HEK293T cells; also: read-out not given here; potency is read from the fitted curve at half-maximal effect; nearly all actives have a fitted effect of over 45% in size
HCV inhibitor = blocks hepatitis C virus | Huh7.5.1 HCVcc-Cre infection, luciferase reporter, 44 h | Potency, µM (highest dose often 41.8 µM), inactives show at the highest dose activity change, negative = inhibition, usual class: inhibitors | 340,000 compounds, 3.4% hits | AID 651820; also: potency is read from the fitted curve at half-maximal effect
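Infectious HCVcc-Cre (~0.5 moi) was added to cells just after compound, with cells seeded 4 h earlier at 1,000 per well. Luciferase activity after 44 h culture reported infection; substrate was incubated 15 min at room temperature before reading.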
Vaccinia Venus = inhibitors of vaccinia virus (Venus reporter). Potency, µM (doses to about 36.5 µM), for inactives: at the highest dose activity change, negative = inhibition, usual class: inhibitors. AID 720580. 330,000 compounds, 0.46% hits. Vaccinia virus Venus reporter expression, fluorescence; calls by dose curve; tested in A549 cells; also: potency is read from the fitted curve at half-maximal effect; nearly all actives have a fitted effect of over 30% in size
An asterisk follows results filed as active. This is a sample that favours compounds with a hit; in the whole collection about 7.5% have one here. Unless noted, calls follow the shape of the dose curve; as a rule, active = well fitted curve in the direction sought with a large enough effect; inconclusive = small, poorly fitted or top-dose-only effect, or another doubt; inactive = no such curve, though single readings can be large; an effect the other way counts as inactive or inconclusive. % is scaled to controls: 0 for no effect and ±100 for the full control effect.

Results for Cc1cccc(OCC(=O)Nc2ccc(C(=O)NCc3cccnc3)cc2)c1 ?
FBPA Giardia inh: -3%

Results for CC(C)(C)N=C1NN=C(c2ccc(Cl)cc2)CS1 ?
FBPA Giardia inh: -1%; HCMV inh: inconclusive; FMDV inh: 5%; HCV inhibitor: 10µM*

What do the screens show for `CCOc1ccc(C(=O)Nc2cccc(-c3nc4cccnc4o3)c2)cc1Cl`?
FMDV inh: 8%; HCV inhibitor: 11µM*

What do the screens show for `COc1ccccc1-c1n[nH]c(=S)n1-c1ccccc1`?
FBPA Giardia inh: -13%; Vaccinia mCherry: -5%; HCMV inh: 18; FMDV inh: 30%; HCV inhibitor: 9%; Vaccinia Venus: -2%

What do the screens show for `CC(C)(C)c1ccc(OCc2cc(=O)n3c4c(sc3n2)CCCC4)cc1`?
Vaccinia mCherry: 7%; HCMV inh: 3; FMDV inh: -3%; Vaccinia Venus: 0%

Results for CCn1nc(C)cc1C(=O)N1CCCC(N(C)CCc2ccc(OC)c(OC)c2)C1 (centres undefined) ?
Vaccinia mCherry: -11%; HCMV inh: -5; FMDV inh: -10%; HCV inhibitor: 14%; Vaccinia Venus: -11%

How did CSc1nc(C)cc(OCCNS(=O)(=O)c2cc(C)ccc2C)n1 do in these assays?
FBPA Giardia inh: 4%; Vaccinia mCherry: -7%; HCMV inh: -8; FMDV inh: 9%; HCV inhibitor: 22µM*; Vaccinia Venus: -14%

How did Cc1ccc(C)c(N2CCN(C(=O)NCc3noc4ccccc34)CC2)c1 do in these assays?
Vaccinia mCherry: -4%; HCMV inh: 4; FMDV inh: -13%; Vaccinia Venus: -10%

What do the screens show for `O=[As](O)(O)c1ccc(N=Nc2ccc(O)cc2)cc1`?
FBPA Giardia inh: 3%; Vaccinia mCherry: inactive; HCMV inh: -80*; FMDV inh: 32%; HCV inhibitor: -24%; Vaccinia Venus: -9%

What do the screens show for `CC(C)CNC(=O)Nc1ccc(F)c(Cl)c1`?
FBPA Giardia inh: -6%; Vaccinia mCherry: 4%; HCMV inh: 88; FMDV inh: 93%; HCV inhibitor: 10%; Vaccinia Venus: -5%

What do the screens show for `CCOc1cc(C(=O)Nn2cnnc2)cc(OCC)c1OCC`?
FBPA Giardia inh: 4%; Vaccinia mCherry: -5%; HCMV inh: -26; FMDV inh: -9%; HCV inhibitor: 3%; Vaccinia Venus: -5%

Results for CCOC(=O)c1cc(CC)sc1/N=C/C1C(=O)NC(=S)NC1=O ?
FBPA Giardia inh: 18µM*; Vaccinia mCherry: 0%; HCMV inh: -32; FMDV inh: -3%; HCV inhibitor: -6%; Vaccinia Venus: 5%

What do the screens show for `COc1ccc(NC(=O)c2c(NCc3cccs3)sc3c2CCCC3)c(OC)c1`?
Vaccinia mCherry: -10%; HCMV inh: 0; FMDV inh: 70%; Vaccinia Venus: -13%

Results for COc1ccc(-c2cc(C(F)(F)F)nc(SCCC(=O)Nc3cccc(O)c3)n2)cc1 ?
Vaccinia mCherry: -11%; HCMV inh: inconclusive; FMDV inh: -20%; Vaccinia Venus: -10%

What do the screens show for `CCOC(=O)N1CCc2c(sc(NCc3ccc(N(C)C)cc3)c2C(=O)Nc2ccc(OC)cc2)C1`?
Vaccinia mCherry: -4%; HCMV inh: -65*; FMDV inh: -4%; Vaccinia Venus: -9%

How did Cc1nc2c(C(=O)NCc3ccco3)cnn2c(C)c1Cc1ccc(F)cc1Cl do in these assays?
FBPA Giardia inh: 14%; HCMV inh: -1; FMDV inh: inconclusive; HCV inhibitor: 13µM*

How did CCC(=O)NC(=S)Nc1ccc(S(=O)(=O)NC(C)C)cc1 do in these assays?
FBPA Giardia inh: 8%; HCMV inh: -110*; FMDV inh: 41%; HCV inhibitor: 5%

Results for CN1C(=O)N(C)c2ccc(Br)c3cccc1c23 ?
FBPA Giardia inh: -6%; HCMV inh: inconclusive; FMDV inh: -12%; HCV inhibitor: 14µM*

Results for Cc1cc(OCC(=O)NCc2cccnc2)c2c3c(c(=O)oc2c1)CCCC3 ?
HCMV inh: 0; FMDV inh: -8%; HCV inhibitor: 10µM*

What do the screens show for `CCc1nc2cccnc2n1-c1ccc(CC(=O)O)cc1`?
FBPA Giardia inh: -7%; Vaccinia mCherry: 0%; HCMV inh: -8; FMDV inh: -1%; HCV inhibitor: -4%; Vaccinia Venus: 6%

How did COc1ccc(NC(=O)C(C)N2Cc3ccccc3C2=O)cc1OC (centres undefined) do in these assays?
Vaccinia mCherry: -9%; HCMV inh: 2; FMDV inh: -8%; Vaccinia Venus: -9%

How did CCOC(=O)c1scc(-c2ccc(C)cc2)c1S(=O)(=O)N1CCN(c2ccccc2)CC1 do in these assays?
Vaccinia mCherry: -12%; HCMV inh: -21; FMDV inh: 10%; Vaccinia Venus: 0%

How did O=C(O)c1cc([N+](=O)[O-])ccc1Oc1ccccc1 do in these assays?
Vaccinia mCherry: inactive; HCMV inh: -22; FMDV inh: 6%; HCV inhibitor: 8%; Vaccinia Venus: -5%

Results for COCCNc1ccc([N+](=O)[O-])cc1C(=O)NC1CCCc2ccccc21 (centres undefined) ?
FBPA Giardia inh: 8%; Vaccinia mCherry: -15%; HCMV inh: 35; FMDV inh: -13%; HCV inhibitor: 13µM*; Vaccinia Venus: 2%

How did COC(=O)c1ccc(NC(=S)N2CCN(Cc3ccccc3OC)CC2)cc1 do in these assays?
FBPA Giardia inh: 6%; HCMV inh: -80*; FMDV inh: -1%; HCV inhibitor: -23%

What do the screens show for `COc1nc(N(C)S(=O)(=O)c2ccc(C)cc2)nc(C)c1Cl`?
FBPA Giardia inh: 7%; HCMV inh: -61*; FMDV inh: -8%; HCV inhibitor: inconclusive
